High-throughput results deposited in PubChem BioAssay by National Center for Advancing Translational Sciences (NCATS).
Rows were chosen to be rich in hits. Some 11% of all compounds tested hit in one or more screens of this group.
Tau fibril FP – blocks human tau fibril formation measured by polarization; P10636; K18 P301L tau heparin fibrillization, Alexa594 FP, 6 h; Potency, µM (titrated, usually from 57.7 µM), inactives show at the highest dose activity, negative = inhibition, most hits filed as inhibitors; 280,000 tested, 0.39% active; AID 1468; further: potency means the concentration at half of the fitted maximal effect; nearly all actives have a fitted effect of over 55% in size
Target sequence (P10636 561-689 P618L limits assumed): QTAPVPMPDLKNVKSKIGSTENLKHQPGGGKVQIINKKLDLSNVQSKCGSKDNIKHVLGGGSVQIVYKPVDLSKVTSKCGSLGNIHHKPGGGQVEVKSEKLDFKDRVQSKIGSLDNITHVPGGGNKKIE
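Quantitative HTS format: compounds meet 15 uM recombinant K18 P301L tau and Alexa 594-tau tracer in 100 mM sodium acetate pH 7; 20 uM heparin triggers fibrillization at 37 C over 6 hr; FP gives the signal.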
Tau fluor counter – counter-screen for tau fibril formation inhibitors | tau K18 P301L Alexa594 fluorescence, heparin fibrillization | Potency, µM (top dose mostly 57.7 µM), for the others: top-dose activity change, negative = decrease | 280,000 tested, 0.93% active | AID 1463; further: potency means the concentration at half of the fitted maximal effect; nearly all actives have a fitted effect of over 55% in size
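Human K18 P301L tau (15 uM unlabeled plus 0.24 uM Alexa 594-labeled, final) in 100 mM sodium acetate pH 7 was mixed with compound and 20 uM heparin and incubated 6 hr at 37 C.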
G9a inh – blocks human histone lysine methyltransferase G9a; G9a H3K9 monomethylation, AlphaScreen, 2 h; Potency, µM (titrated, usually from 102 µM), for the others: at the top dose activity, negative = inhibition, most hits filed as inhibitors; 350,000 tested, 8.8% active; AID 504332; further: potency means the concentration at half of the fitted maximal effect; nearly all actives have a fitted effect of over 75% in size
Target sequence (Q96KQ7 913-1193 limits assumed): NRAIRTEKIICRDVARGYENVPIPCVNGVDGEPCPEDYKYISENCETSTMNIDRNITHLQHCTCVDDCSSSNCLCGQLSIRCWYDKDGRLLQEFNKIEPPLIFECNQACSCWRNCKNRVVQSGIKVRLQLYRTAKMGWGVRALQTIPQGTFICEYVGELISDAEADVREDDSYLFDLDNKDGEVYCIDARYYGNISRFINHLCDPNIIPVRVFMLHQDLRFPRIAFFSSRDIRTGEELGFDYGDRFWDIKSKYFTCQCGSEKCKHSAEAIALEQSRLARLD
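Enzyme 20 nM + cpd, 15 min RT; add b-H3K9 pep 500 nM / SAM 20 uM; 2 h RT; anti-H3K9me1 Ab 0.5 ug/mL + SA donor / anti-rabbit acceptor beads 20 ug/mL each, 10 min; AlphaScreen read.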
Coupling enz – inhibits coupling enzyme system, counter-screen for aldolase hits; coupling enzyme system counterscreen, AmpLite Red fluorescence; activity change, negative = inhibition, % at 58.2 µM, hits read low; 290,000 tested, 0.67% active; AID 2472; in the data active means activity change below about -30%
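Compounds tested against the coupling enzymes alone at 57.5 uM final; readout was AmpLite Red fluorescence (525/598 nm) after 20 min at RT.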
Tau fibril ThT – blocks human tau fibril formation measured by thioflavin T; Potency, µM (top dose mostly 57.4 µM), for the others: top-dose activity, negative = inhibition, usual class: inhibitors; 270,000 tested, 2.1% active; AID 1460; recombinant tau K18 P301L (four-repeat tau fragment), heparin-induced fibrillization, ThT fluorescence; P10636; further: potency means the concentration at half of the fitted maximal effect; nearly all actives have a fitted effect of over 55% in size
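Recombinant human tau K18 fragment […] carrying P301L, 15 uM unlabeled plus 0.24 uM Alexa 594-labeled, was fibrillized with 20 uM heparin in 100 mM sodium acetate pH 7 for 6 hr at 37 C; 30 uM ThT fluorescence read after 1 hr.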
Sfp inh – blocks B. subtilis Sfp PPTase activity; Potency, µM, for inactives: largest response in the series, negative = inhibition, usual class: inhibitors; 310,000 tested, 3.5% active; Biochemical Sfp PPTase activity, qHTS; AID 1490;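 further: the enzyme is Sfp with the accession as filed and its product quenches rhodamine fluorescence; potency means the concentration at half of the fitted maximal effect; 0% = enzyme reaction without inhibitor and -100% = no enzyme wells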
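After 15 min at room temperature with compound, 15 nM Sfp received 5 uM rhodamine-CoA plus 12.5 uM BHQ-2-ybbR (50 mM Hepes pH 7.6, 10 mM MgCl2). Rate came from the fluorescence difference over 30 min, ex 525/em 598 nm.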
Starred values were filed as active, the others as inactive; ? = inconclusive; · = not tested or not shown; ! = repeats disagree; [ ] = dose if it differs, or a comment. Unless noted, the call rests on the fitted dose curve; in most records, active means well fitted curve in the direction sought with a large enough effect; inconclusive means small, poorly fitted or top-dose-only effect, or another doubt; inactive means no such curve, though single readings can be large; an effect the other way counts as inactive or inconclusive. Unless noted, on the % scale 0 is the no-effect control and ±100 the full control effect.

SMILES	Tau fibril FP	Tau fluor counter	G9a inh	Coupling enz	Tau fibril ThT	Sfp inh
COc1cccc(N2CCN(C(=O)Cn3ncc4c3-c3ccccc3OC4)CC2)c1	2%	-19%	2%[59 µM]	·	?	·
O=C(NNc1ccccc1)C(=O)NNS(=O)(=O)c1ccc([N+](=O)[O-])cc1	1%	1%	6.3µM*	5	-6%	14%
O=C1COc2ccc(N3C(=O)C=CC3=O)cc2N1	-14%	-2%	1.4µM*	5	0%	4µM*
N#CCNC(=O)C1c2ccccc2Oc2ccccc21	·	·	10%	0	·	12%
O=C(O)c1cccc(N/N=C/c2cccnc2)c1	6%	1%	28µM*	-1	?	23%
CC(=O)c1c(C(=O)O)[nH]c(C(=O)O)c1C	2%	6%	16µM*	-1	1%	0%
Cc1ccc(N2C(=O)N(CC(=O)Nc3c(C)cc(C)cc3Cl)C(=O)C2C)cc1 (stereo unspecified)	·	·	10%[12.7 µM]	·	·	·
Fc1ccc(CN2CCN(c3ncccn3)CC2)cc1	3%	-9%	10µM*	1	-8%	-14%
Cc1cccc(OCC(=O)Nc2cccc(C(=O)OCc3cc(=O)n4nc(C(C)C)sc4n3)c2)c1	8%	-4%	14%[59 µM]	·	?	·
CSc1ccc(/C=C(\C(=O)O)c2ccc(S(=O)(=O)N3CCCCC3)s2)cc1	-5%	-9%	?	9	-16%	27%
Cc1cc(C)c2c(N)c(C(=O)NCc3ccco3)sc2n1	6%	-9%	10µM*	0	?	-9%
Cc1ccc2c(c1)c(N=Nc1cccc(C(=O)O)c1)c(O)n2C	2%	-7%	35µM*	15	14µM*	13%
CC(NCCC(c1ccccc1)c1ccccc1)c1ccccc1 (stereo unspecified)	17%	6%	?	-1	4%	25µM*!
Clc1ccc(-n2ncc3c(NCc4ccco4)ncnc32)cc1	?	?	-44%[0.0925 µM]	-1	-14%	18%
CC(=O)NCCNC(=O)CCCc1nnc2n(CCC(C)C)c(=O)c3sccc3n12	4%	3%	-25%[59 µM]	·	0%	·
O=C(Nc1ccccc1)c1ccc(=O)n(Cc2ccc(F)c(F)c2)c1	-1%	-9%	7%	-1	-4%	12%
COc1ccc(NC(=O)CCl)cn1	?	-22%	28µM*	-40*	·	?
COc1cc2cc(CCCOC(=O)c3ccc4c(c3)OCO4)oc(=O)c2cc1OC	·	·	-5%[0.501 µM]	·	·	·
COc1ccc(C2(C(=O)Nc3ccc(C)c(C)c3)CCOCC2)cc1	-6%	-10%	·	5	5%	20%
O=C1C=CC(=O)N1c1ccc(Sc2ccc([N+](=O)[O-])cc2)cc1	-8%	?	8.9µM*	3	?	8.9µM*
OC(CNCCc1ccccc1)c1ccccc1 (stereo unspecified)	2%	1%	0%[12.7 µM]	-1	1%	23%
Cc1ccc(CN(C(=O)c2ccc([N+](=O)[O-])cc2)c2ccccn2)cc1	12%	-14%	?	·	-2%	·
O/N=C(/c1ccc(F)cc1)C1CC1c1c(F)cccc1Cl (stereo unspecified)	·	·	20%	-1	·	12%
COc1ccc(/C=N/NC(=O)CN2CCSCC2)c(OC)c1	-1%	-9%	7.9µM*	-1	-14%	-2%
Cc1ccc2c(c1)c(-c1csc(N)n1)c(C)n2C	·	·	45µM*	-3	·	1%
Cc1cc(N/N=C/c2ccc(Cl)cc2Cl)nc(NCc2ccccc2)n1	-11%	-29%	?	-3	?	?
Nn1c(SC/C=C/c2ccccc2)nnc1-c1ccncc1	0%	-3%	14µM*	0	-15%	-6%
CCCOc1ccc(N2C(=O)CC(NCCc3ccc(S(N)(=O)=O)cc3)C2=O)cc1 (stereo unspecified)	0%	-8%	35µM*	2	-15%	5%
CCn1c(-c2cc(Br)cc(OC)c2O)nc2cc(S(=O)(=O)N(C)C)ccc21	1%	-28%	45µM*	2	-18%	-9%
